# How the values were obtained:
# Test in all cases: DAPPL (digital affinity profiling via proximity ligation, sequencing); 10 mM Tris-HCl pH 7.5, 50 mM NaCl, 1 mM DTT, 4% glycerol, room temperature, 30 min; GST-TFs on glutathione beads, 16-mer random dsDNA library, 0.1% formaldehyde crosslink after washing; high values mean tight binding
# FEV = molecular target: T1, FEV (Homo sapiens, UniProt Q99581 1-238); settings: protein: recombinant; tags: N-terminal GST; dsDNA, one strand shown
# T1 sequence: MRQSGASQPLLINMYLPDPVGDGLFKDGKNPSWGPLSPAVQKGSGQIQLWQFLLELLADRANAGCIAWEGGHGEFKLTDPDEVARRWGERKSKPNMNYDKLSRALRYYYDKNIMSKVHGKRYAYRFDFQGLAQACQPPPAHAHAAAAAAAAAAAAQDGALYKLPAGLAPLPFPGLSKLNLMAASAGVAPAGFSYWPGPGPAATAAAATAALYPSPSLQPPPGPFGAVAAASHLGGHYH
# How it was run: (§1)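 The binding signal reported is, for every hexamer, its read frequency for a factor over its read frequency for the tag-only sample. Reads came from pools of yeast-expressed, GST-fused human transcription factors on glutathione beads, barcoded with DNA and mixed with that sample, which were incubated with 200 nmole of a random double-stranded 16-mer DNA library in Tris/NaCl/DTT/glycerol buffer at room temperature for 30 min. After washing, the pools were crosslinked with 0.1% formaldehyde, proximity-ligated with BsaI/T4 ligase for 1 h at 37 °C, PCR-amplified and sequenced on an Illumina NextSeq500.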
# ETV5 = ETV5 (Homo sapiens, UniProt P41161 1-510); settings: protein: recombinant; tags: N-terminal GST; dsDNA, one strand shown
# How it was run: as §1
# HSF1 = HSF1 (Homo sapiens, UniProt Q00613 1-529); settings: protein: recombinant; tags: N-terminal GST; chain copies: 3; dsDNA, one strand shown
# How it was run: as §1
# SPIC = molecular target: T2, SPIC (Homo sapiens, UniProt Q8N5J4 1-248); settings: protein: recombinant; tags: N-terminal GST; dsDNA, one strand shown
# T2 sequence: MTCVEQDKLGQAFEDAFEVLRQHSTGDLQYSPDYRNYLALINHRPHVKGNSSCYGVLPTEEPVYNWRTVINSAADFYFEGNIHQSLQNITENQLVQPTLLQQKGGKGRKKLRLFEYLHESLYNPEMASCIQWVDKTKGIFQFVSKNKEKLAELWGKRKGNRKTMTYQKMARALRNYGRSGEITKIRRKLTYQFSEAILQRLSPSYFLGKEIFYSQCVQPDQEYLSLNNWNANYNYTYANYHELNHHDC
# How it was run: as §1
# ELF4 = ELF4 (Homo sapiens, UniProt Q99607 1-663); settings: protein: recombinant; tags: N-terminal GST; dsDNA, one strand shown
# How it was run: as §1
# ELK4 = molecular target: T3, ELK4 (Homo sapiens, UniProt P28324-2 1-405); settings: protein: recombinant; tags: N-terminal GST; dsDNA, one strand shown
# T3 sequence: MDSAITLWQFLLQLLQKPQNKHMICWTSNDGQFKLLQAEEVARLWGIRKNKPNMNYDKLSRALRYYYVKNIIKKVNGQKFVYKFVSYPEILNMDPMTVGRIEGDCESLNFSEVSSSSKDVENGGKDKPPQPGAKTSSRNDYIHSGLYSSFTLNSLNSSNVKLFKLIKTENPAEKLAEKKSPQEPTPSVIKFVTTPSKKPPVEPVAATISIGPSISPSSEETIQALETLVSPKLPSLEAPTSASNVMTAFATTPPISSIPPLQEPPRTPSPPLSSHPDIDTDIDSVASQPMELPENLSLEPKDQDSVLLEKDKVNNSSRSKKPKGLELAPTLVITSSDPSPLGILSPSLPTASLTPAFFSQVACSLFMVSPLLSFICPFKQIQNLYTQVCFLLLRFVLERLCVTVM
# How it was run: as §1
# ETV2 = molecular target: T4, ETV2 (Homo sapiens, UniProt O00321 1-342); settings: protein: recombinant; tags: N-terminal GST; dsDNA, one strand shown
# T4 sequence: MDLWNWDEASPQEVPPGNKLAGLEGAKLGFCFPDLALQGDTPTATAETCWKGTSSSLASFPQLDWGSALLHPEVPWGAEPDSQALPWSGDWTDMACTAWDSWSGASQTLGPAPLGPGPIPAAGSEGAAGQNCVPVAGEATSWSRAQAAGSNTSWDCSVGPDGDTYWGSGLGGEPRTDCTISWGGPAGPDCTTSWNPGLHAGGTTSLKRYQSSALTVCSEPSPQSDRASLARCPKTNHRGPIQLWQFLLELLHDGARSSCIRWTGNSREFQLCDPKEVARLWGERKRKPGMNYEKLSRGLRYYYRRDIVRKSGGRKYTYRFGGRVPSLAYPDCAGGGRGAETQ
# How it was run: as §1
# ELF3 = molecular target: T5, ELF3 (Homo sapiens, UniProt P78545 1-371); settings: protein: recombinant; tags: N-terminal GST; dsDNA, one strand shown
# T5 sequence: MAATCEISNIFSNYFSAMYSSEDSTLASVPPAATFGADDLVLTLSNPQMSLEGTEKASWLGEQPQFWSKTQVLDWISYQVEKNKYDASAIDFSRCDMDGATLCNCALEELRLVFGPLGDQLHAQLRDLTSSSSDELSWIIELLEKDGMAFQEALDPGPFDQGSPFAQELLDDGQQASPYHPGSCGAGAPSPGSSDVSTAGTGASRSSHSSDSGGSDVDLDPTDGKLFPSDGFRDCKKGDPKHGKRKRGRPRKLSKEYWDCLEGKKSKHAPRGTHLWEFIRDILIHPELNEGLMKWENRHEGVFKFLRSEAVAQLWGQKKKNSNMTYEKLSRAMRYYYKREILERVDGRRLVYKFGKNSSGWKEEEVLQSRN
# How it was run: as §1
# CRX = CRX (Homo sapiens, UniProt O43186 1-299); settings: protein: recombinant; tags: N-terminal GST; dsDNA, one strand shown
# How it was run: as §1
# ETV1 = ETV1 (Homo sapiens, UniProt P50549 1-477); settings: protein: recombinant; tags: N-terminal GST; dsDNA, one strand shown
# How it was run: as §1
# ERF = molecular target: T6, ERF (Homo sapiens, UniProt P50548 1-548); settings: protein: recombinant; tags: N-terminal GST; dsDNA, one strand shown
# T6 sequence: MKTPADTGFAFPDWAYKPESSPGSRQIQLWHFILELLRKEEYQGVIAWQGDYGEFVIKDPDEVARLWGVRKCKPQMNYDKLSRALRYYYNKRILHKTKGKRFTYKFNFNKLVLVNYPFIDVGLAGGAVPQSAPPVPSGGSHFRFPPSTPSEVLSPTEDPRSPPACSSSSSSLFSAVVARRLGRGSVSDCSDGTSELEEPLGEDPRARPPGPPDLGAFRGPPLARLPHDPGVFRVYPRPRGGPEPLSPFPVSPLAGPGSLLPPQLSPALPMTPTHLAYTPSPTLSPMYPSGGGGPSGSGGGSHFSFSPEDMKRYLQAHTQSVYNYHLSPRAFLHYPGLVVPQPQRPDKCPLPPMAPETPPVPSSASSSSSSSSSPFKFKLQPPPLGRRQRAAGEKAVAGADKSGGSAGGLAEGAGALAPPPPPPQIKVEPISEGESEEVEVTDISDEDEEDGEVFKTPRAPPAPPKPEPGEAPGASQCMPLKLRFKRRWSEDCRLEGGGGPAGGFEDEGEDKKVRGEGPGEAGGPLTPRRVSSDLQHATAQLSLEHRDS
# How it was run: as §1
# ETV3L = molecular target: T7, ETV3L (Homo sapiens, UniProt Q6ZN32 1-361); settings: protein: recombinant; tags: N-terminal GST; dsDNA, one strand shown
# T7 sequence: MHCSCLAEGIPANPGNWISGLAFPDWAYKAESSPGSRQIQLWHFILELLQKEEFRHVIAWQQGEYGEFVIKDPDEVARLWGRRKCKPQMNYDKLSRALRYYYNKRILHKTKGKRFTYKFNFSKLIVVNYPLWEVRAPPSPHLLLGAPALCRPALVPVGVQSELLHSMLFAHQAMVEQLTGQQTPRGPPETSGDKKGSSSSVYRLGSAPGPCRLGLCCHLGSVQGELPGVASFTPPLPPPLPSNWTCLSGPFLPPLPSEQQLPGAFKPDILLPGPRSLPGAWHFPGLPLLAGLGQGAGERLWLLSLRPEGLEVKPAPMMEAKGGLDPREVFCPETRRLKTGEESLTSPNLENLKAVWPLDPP
# How it was run: as §1
# ETS2 = molecular target: T8, ETS2 (Homo sapiens, UniProt P15036 1-469); settings: protein: recombinant; tags: N-terminal GST; dsDNA, one strand shown
# T8 sequence: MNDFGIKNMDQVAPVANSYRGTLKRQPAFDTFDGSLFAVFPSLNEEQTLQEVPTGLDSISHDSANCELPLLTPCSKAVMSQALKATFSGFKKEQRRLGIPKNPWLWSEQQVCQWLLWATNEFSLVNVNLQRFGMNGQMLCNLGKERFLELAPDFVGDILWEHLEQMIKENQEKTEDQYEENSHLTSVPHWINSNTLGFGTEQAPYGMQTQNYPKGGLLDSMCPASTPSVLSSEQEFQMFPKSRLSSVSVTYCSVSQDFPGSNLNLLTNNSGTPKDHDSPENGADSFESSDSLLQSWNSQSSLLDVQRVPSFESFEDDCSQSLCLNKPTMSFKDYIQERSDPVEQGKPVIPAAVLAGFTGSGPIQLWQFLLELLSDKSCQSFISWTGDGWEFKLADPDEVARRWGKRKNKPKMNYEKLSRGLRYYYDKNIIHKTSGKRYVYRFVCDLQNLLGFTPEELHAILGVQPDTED
# How it was run: as §1
# SPDEF = molecular target: T9, SPDEF (Homo sapiens, UniProt O95238 1-335); settings: protein: recombinant; tags: N-terminal GST; dsDNA, one strand shown
# T9 sequence: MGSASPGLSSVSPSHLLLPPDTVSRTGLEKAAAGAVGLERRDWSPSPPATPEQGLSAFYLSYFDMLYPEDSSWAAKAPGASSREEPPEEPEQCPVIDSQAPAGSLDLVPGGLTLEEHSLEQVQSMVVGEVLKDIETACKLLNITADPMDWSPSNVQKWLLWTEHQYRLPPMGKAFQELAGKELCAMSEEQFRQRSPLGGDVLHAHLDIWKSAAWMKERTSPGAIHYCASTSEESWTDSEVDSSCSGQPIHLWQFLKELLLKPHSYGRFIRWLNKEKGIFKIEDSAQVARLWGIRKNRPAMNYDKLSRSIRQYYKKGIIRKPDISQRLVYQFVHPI
# How it was run: as §1
# ETV7 = molecular target: T10, ETV7 (Homo sapiens, UniProt Q9Y603 1-341); settings: protein: recombinant; tags: N-terminal GST; dsDNA, one strand shown
# T10 sequence: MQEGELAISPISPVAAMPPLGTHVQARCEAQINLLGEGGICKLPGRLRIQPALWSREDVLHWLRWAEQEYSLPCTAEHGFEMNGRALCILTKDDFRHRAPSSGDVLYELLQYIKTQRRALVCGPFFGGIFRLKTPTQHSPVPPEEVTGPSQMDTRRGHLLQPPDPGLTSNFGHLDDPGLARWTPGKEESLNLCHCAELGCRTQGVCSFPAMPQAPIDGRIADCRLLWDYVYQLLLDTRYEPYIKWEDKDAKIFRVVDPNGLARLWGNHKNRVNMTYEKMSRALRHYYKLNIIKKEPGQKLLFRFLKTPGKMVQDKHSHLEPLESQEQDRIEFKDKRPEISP
# How it was run: as §1
# ELF5 = molecular target: T11, ELF5 (Homo sapiens, UniProt Q9UKW6-2 1-255); settings: protein: recombinant; tags: N-terminal GST; dsDNA, one strand shown
# T11 sequence: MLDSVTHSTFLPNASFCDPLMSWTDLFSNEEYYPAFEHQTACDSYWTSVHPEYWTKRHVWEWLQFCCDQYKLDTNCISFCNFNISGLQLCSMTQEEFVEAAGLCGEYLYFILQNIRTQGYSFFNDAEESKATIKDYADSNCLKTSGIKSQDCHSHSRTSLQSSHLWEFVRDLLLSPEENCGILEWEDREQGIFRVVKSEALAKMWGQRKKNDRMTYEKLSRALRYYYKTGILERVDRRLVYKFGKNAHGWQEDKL
# How it was run: as §1
# ETV3 = molecular target: T12, ETV3 (Homo sapiens, UniProt P41162-2 1-143); settings: protein: recombinant; tags: N-terminal GST; dsDNA, one strand shown
# T12 sequence: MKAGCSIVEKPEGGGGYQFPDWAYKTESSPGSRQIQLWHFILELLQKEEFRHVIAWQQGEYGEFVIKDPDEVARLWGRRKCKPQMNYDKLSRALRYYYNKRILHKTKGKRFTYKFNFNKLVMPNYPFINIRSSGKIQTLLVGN
# How it was run: as §1
# ETV6 = ETV6 (Homo sapiens, UniProt P41212 1-452); settings: protein: recombinant; tags: N-terminal GST; dsDNA, one strand shown
# How it was run: as §1
# Sequence of ETV1 (P50549 whole entry): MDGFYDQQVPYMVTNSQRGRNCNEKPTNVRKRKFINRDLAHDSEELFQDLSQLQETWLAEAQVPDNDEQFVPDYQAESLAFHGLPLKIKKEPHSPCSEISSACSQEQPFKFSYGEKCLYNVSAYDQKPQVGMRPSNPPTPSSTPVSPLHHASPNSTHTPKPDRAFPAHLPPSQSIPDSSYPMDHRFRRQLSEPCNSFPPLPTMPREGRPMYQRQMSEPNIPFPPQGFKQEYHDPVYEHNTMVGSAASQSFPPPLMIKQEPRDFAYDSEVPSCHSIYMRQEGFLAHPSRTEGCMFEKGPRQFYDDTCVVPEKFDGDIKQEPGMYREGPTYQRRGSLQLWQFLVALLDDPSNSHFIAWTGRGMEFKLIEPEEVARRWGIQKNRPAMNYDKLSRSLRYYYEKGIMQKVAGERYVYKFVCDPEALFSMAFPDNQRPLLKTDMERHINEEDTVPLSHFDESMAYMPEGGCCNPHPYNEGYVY
# Sequence of HSF1 (Q00613 whole entry): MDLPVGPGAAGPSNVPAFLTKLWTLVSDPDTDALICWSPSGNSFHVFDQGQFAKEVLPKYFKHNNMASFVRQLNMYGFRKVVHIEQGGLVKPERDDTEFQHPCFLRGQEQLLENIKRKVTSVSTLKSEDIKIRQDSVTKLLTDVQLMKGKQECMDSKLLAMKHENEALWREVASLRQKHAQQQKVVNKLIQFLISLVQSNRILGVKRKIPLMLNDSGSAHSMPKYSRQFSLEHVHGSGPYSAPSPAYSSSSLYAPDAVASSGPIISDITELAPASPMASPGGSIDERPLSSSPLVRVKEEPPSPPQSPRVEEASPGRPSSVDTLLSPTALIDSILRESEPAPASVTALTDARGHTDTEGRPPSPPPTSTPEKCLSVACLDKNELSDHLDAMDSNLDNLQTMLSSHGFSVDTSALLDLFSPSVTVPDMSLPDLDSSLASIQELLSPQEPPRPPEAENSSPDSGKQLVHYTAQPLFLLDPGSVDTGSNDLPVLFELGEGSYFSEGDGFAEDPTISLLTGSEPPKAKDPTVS
# Sequence of ETV6 (P41212 whole entry): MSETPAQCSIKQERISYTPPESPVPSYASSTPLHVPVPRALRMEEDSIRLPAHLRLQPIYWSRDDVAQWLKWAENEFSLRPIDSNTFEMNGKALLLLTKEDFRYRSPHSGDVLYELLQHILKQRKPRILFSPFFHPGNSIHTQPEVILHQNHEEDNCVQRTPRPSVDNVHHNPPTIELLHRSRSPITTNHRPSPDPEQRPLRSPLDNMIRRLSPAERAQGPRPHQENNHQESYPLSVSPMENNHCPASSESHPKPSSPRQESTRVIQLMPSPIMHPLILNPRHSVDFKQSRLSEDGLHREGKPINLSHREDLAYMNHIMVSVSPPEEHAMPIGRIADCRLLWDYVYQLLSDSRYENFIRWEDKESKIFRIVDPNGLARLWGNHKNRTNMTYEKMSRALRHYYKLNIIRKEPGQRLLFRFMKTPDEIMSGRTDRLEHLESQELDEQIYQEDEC
# Sequence of CRX (O43186 whole entry): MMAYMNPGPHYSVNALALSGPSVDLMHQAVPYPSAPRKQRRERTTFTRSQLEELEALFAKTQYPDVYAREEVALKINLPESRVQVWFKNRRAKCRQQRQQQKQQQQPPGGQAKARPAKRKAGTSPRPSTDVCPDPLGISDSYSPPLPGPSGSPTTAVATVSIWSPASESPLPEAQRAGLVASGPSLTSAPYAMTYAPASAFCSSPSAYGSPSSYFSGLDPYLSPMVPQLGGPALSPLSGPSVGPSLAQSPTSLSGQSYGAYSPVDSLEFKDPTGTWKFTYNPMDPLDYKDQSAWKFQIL
# Sequence of ETV5 (P41161 whole entry): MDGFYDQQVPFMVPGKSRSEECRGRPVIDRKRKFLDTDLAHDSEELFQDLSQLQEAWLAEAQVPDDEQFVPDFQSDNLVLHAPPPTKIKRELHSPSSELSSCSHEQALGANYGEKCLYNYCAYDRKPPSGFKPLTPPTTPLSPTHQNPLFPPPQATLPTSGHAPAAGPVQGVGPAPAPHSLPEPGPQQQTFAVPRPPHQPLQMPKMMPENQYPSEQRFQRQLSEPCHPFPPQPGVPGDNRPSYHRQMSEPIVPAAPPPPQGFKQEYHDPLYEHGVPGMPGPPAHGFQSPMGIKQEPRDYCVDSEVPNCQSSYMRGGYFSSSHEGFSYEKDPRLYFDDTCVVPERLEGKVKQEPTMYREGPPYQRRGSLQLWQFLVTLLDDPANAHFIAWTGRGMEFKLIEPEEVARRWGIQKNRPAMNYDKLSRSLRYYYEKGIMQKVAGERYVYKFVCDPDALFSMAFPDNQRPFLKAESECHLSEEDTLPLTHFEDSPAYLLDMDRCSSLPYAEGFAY
# Sequence of ELF4 (Q99607 whole entry): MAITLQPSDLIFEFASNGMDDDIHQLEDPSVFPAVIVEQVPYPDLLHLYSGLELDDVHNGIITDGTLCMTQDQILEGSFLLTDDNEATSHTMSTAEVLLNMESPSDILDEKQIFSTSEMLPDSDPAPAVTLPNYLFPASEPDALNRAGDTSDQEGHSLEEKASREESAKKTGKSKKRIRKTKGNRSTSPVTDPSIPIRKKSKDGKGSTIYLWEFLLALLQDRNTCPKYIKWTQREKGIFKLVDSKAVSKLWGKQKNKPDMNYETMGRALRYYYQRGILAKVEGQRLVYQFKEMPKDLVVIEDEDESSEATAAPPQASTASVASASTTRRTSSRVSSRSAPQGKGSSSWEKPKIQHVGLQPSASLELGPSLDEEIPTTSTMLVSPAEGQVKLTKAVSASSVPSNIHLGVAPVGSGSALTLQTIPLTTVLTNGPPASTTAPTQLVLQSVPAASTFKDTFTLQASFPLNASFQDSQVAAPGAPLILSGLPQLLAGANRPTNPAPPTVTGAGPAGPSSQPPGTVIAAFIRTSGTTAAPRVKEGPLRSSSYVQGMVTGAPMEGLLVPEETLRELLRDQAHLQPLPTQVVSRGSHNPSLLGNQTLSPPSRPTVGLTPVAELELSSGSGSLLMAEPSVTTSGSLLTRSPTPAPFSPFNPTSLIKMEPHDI
sequence,measurement,setting,value
TTTCCG,binding signal,FEV,"5.31 fold enrichment (6-mer frequency, TF over GST control)"
same,binding signal,ETV5,"4.02 fold enrichment (6-mer frequency, TF over GST control)"
same,binding signal,HSF1,"1.48 fold enrichment (6-mer frequency, TF over GST control)"
same,binding signal,SPIC,"3.86 fold enrichment (6-mer frequency, TF over GST control)"
same,binding signal,ELF4,"3.35 fold enrichment (6-mer frequency, TF over GST control)"
same,binding signal,ELK4,"2.97 fold enrichment (6-mer frequency, TF over GST control)"
same,binding signal,ETV2,"3.65 fold enrichment (6-mer frequency, TF over GST control)"
same,binding signal,ELF3,"3.54 fold enrichment (6-mer frequency, TF over GST control)"
same,binding signal,CRX,"1.39 fold enrichment (6-mer frequency, TF over GST control)"
same,binding signal,ETV1,"3.76 fold enrichment (6-mer frequency, TF over GST control)"
same,binding signal,ERF,"3.3 fold enrichment (6-mer frequency, TF over GST control)"
same,binding signal,ETV3L,"3.52 fold enrichment (6-mer frequency, TF over GST control)"
same,binding signal,ETS2,"3.92 fold enrichment (6-mer frequency, TF over GST control)"
same,binding signal,SPDEF,"3.35 fold enrichment (6-mer frequency, TF over GST control)"
same,binding signal,ETV7,"3.55 fold enrichment (6-mer frequency, TF over GST control)"
same,binding signal,ELF5,"5.34 fold enrichment (6-mer frequency, TF over GST control)"
same,binding signal,ETV3,"4.06 fold enrichment (6-mer frequency, TF over GST control)"
same,binding signal,ETV6,"4.37 fold enrichment (6-mer frequency, TF over GST control)"

# From paper PMC7862700, “An all-to-all approach to the identification of sequence-specific readers for epigenetic DNA modifications on cytosine”
